Assay results published in PubChem BioAssay.

assay: resazurin metabolic signal in HepG2 cells – cell-based, resazurin fluorescence, 24 h, PK04 Diversity Set, profiling panel (AID 1172); conditions: HepG2 viability, higher = more signal; note: test concentration not given here

| Compound | z-score |
| --- | --- |
| COC(=O)[C@@]1(Cc2ccc(OC)cc2)[C@H]2c3cc(C(=O)N4CCCC4)n(CCc4ccccn4)c3C[C@H]2CN1C(=O)c1ccccc1 | -0.608 |
| CC(=O)N1Cc2ccccc2C[C@@]2(N=C(c3ccc(OCCCO)cc3)O[C@H]2c2ccccc2)C1=O | -1.33 |
| CC(C)NC(=O)[C@@]1(c2ccc([N+](=O)[O-])cc2)CC(=O)N(C(C)C)[C@@H]1c1ccc(CO)cc1 | -0.864 |
| CC(C)C(O)C1C=CC2C(=O)N(C)C(=O)C2N1N1CCCCC1 (stereo not given) | -0.401 |
| CCCC[C@@H]1C[C@H]1[C@@H](NC(=O)c1ccccc1)c1ccccc1 | 0.237 |
| CCN(CC)c1ccc(N2CC=CC34O[C@@H]5/C=C\CCCOC(=O)C5[C@H]3C(=O)N(CCCO)[C@@H]4C2=O)cc1 (stereo not given in full) | 0.434 |
| COc1ccc(C(O)C2C=CC3C(=O)N(c4ccccc4)C(=O)C3N2Nc2ccccc2)c2ccccc12 (stereo not given) | -1.41 |
| O=[N+]([O-])c1ccc(C[n+]2ccc(CCCO)cc2)o1 | -1.32 |
| C[N+](C)(C)CCCCNC(=O)[C@H]1C[C@H]2C(=O)N3CCC[C@H]3C(=O)N2[C@H]1c1ccc(O)cc1 | 0.0897 |
| COCCOC(=O)N1C(=O)[C@@]2(c3ccccc31)[C@H](C(=O)N1CCCCCCC1)[C@H]1C(=O)O[C@H](c3ccccc3)[C@H](c3ccccc3)N1[C@@H]2c1ccccc1OCCO | -0.415 |
| C=CCC(OC(C)=O)[C@@H]1[C@@H](N(Cc2ccc(-c3ccccc3)cc2)C(=O)c2ccc(C)cc2)c2cc(OCCCO)ccc2N1C(=O)Cc1ccc(OC)cc1 (stereo not given in full) | 0.989 |
| COC(=O)[C@@]1(Cc2ccc(OC)cc2)[C@H]2c3cc(C(=O)N4CCCC4)n(C[C@H](O)CO)c3C[C@H]2CN1C(=O)c1ccccc1 | -0.0006 |
| O=C1O[C@H](c2ccccc2)[C@H](c2ccccc2)N2[C@H]1[C@@H](C(=O)NC[C@H](O)c1ccccc1)[C@]1(C(=O)Nc3ccc(C#CC4=CCCCC4)cc31)[C@H]2c1ccc(O)cc1 | -0.654 |
| COc1ccc([Si](C)(C)[C@@H]2[C@@H](CCO)O[C@]3(C(=O)N(Cc4ccccc4)c4ccc(N(C=O)c5ccccc5)cc43)[C@H]2C)cc1 | -0.131 |
| COc1cc(NN2C(C(O)c3ccccc3)C=CC3C(=O)N(c4ccccc4)C(=O)C32)cc(OC)c1OC (stereo not given) | -1.04 |
| CN(C)CCCCNC(=O)[C@@H]1C[C@@H]2C(=O)N[C@@H](CCCCN)C(=O)N2[C@@H]1c1cccc(OCCO)c1 | 0.0914 |
| COc1c(C)cc(-c2cc3c(c(-c4ccccc4)n2)[Si](C(C)C)(C(C)C)O[C@H]3c2ccccc2)cc1C | -0.315 |
| [N-]=[N+]=NCc1ccccc1C[C@]1(C(=O)NCc2ccccc2)COC(c2ccc(OCCCO)cc2)=N1 | -1.89 |

| Compound | z-score |
| --- | --- |
| C=CCOC(=O)[C@@H]1[C@H]2C(=O)O[C@H](c3ccccc3)[C@H](c3ccccc3)N2[C@H](c2ccc(OCCOC(=O)[C@H]3C[C@H]4C(=O)N[C@@H](CCCC[N+](C)(C)C)C(=O)N4[C@H]3c3cccc(OCCO)c3)cc2)[C@@]12C(=O)Nc1ccc(I)cc12 | -0.0059 |
| O=C1OCC=C[C@H]2OC34C=CCN(c5ccc(Cl)cc5)C(=O)[C@H]3N(CCCO)C(=O)[C@@H]4[C@@H]12 (stereo not given in full) | -0.458 |
| O=c1cccc(-c2ccccc2)o1 | 0.123 |
| C=C(COC)C(=O)CC[C@H](OC(=O)c1cccnc1)c1ccccc1OCCO | -0.577 |
| CCCCCN1CC=CC23O[C@@H]4C=CCCOC(=O)C4[C@H]2C(=O)N(CCCO)[C@@H]3C1=O (stereo not given in full) | 0.457 |
| CCN(CC)c1ccc(N2CC=CC34O[C@@H]5C=CCOC(=O)[C@@H]5[C@H]3C(=O)N(CCCCCO)[C@@H]4C2=O)cc1 (stereo not given in full) | 0.34 |
| C#C[C@H]1Oc2ccccc2S(=O)(=O)N2CCC[C@@H]12 | -0.87 |
| O=C1C2C=CC(C(O)c3ccc(B(O)O)cc3)N(Nc3ccc([N+](=O)[O-])cc3)C2C(=O)N1c1ccccc1 (stereo not given) | 0.0107 |
| O=C1OCCC/C=C\[C@H]2OC34C=CCN(CCN5CCOCC5)C(=O)[C@H]3N(CCO)C(=O)[C@@H]4C12 (stereo not given in full) | -0.881 |
| CC(=O)n1cc(C(O)C2C=CC3C(=O)N(c4ccccc4)C(=O)C3N2Nc2ccc(C#N)cc2)c2ccccc21 (stereo not given) | -0.592 |
| COc1ccc(C(=O)Nc2cccc(CN3C(=O)[C@@]4(O[C@@H](CCn5cc([C@H](O)c6ccccc6)nn5)[C@H]([Si](C)(C)c5ccc(OC)cc5)[C@H]4C)c4ccccc43)c2)cc1 | -2.55 |
| COC(=O)[C@@]1(Cc2ccc(F)cc2)[C@H]2c3cc(C(=O)N4CCCC4)n(CCc4ccc(OC)c(Br)c4)c3C[C@H]2CN1C(=O)c1ccccc1 | -1.25 |
| CC(C)N1C(=O)c2ccccc2[C@](C)(C(=O)NC2CC2)[C@@H]1c1ccc(CO)cc1 | 0.989 |
| CCCNC(=O)[C@@]1(C)c2ccccc2C(=O)N(Cc2ccc(OC(F)(F)F)cc2)[C@H]1c1ccc(CO)cc1 | -0.0818 |
| C=CCC(OC(C)=O)[C@@H]1[C@@H](N(Cc2ccc(-c3cccc(C(F)(F)F)c3)o2)C(=O)Cc2ccc(OC)cc2)c2cc(OCCCO)ccc2N1C(=O)Cc1ccc(OC)cc1 (stereo not given in full) | -0.0596 |
| COC(=O)[C@@]1(Cc2ccccc2)[C@H]2c3cc(C(=O)N(C)C)n(Cc4cc(F)c(F)c(F)c4)c3C[C@H]2CN1C(=O)c1ccccc1 | 0.0126 |
| C=C(C)[C@@H]1CC=C(C(O)C2C=CC3C(=O)N(Cc4ccccc4)C(=O)C3N2n2cnnc2)CC1 (stereo not given in full) | -0.429 |
